Drawing on ChEMBL document CHEMBL4513216, “Probing the Open Global Health Chemical Diversity Library for Multistage-Active Starting Points for Next-Generation Antimalarials” (ACS Infect Dis, 2020), this text covers INHIBITION for 68 molecules.

Hit rate of the full screen: of about 69,000 compounds, about 8,600 (12%) showed an effect of 50% or more. What follows is part of a selection rich in strong results, with near analogues and random picks from the rest.

This assay deals with Plasmodium berghei. Put plainly: Screen against P. berghei liver stage (PbLuc), transformed with Luciferase, at 10uM. Type of assay: functional, HepG2. As to conditions: tested at 10 uM.
In the case of `CCc1ccc2c(c1)C(CCNC(=O)CCc1ccsc1)C(=O)N2` (stereo not drawn), the INHIBITION is on record as 26.7%.
In the case of `NCc1cnn(-c2ccccc2C(=O)NCCc2ccncc2)c1`, the INHIBITION was found to be 8.72%.
The same measure for `CCSCCNC(=O)c1cnc(-c2ccccc2)nc1O`: 40.3%.
As to `CCc1ccsc1C(=O)N1CCN(CC(N)=O)CC1`, the INHIBITION is given as -53.5%.
The same measure for `CCCn1nccc1-c1cc(C2CCN(C(C)=O)CC2)ccn1`: 12.3%; for `Cn1cc(CNC2CCc3c(ccc(=O)n3Cc3cccnc3)C2)cn1` (stereo not drawn): 55.7%.
As to `c1ccc(-c2cnc3n2CCNC32CCNCC2)cc1`, the INHIBITION is recorded as -30.1%.
For the molecule `O=S(=O)(NCC1OCCc2cn(Cc3ccccn3)nc21)C1CC1` (stereo not drawn), the INHIBITION was 10.7%.
In the case of `CC(=O)NCC1CCCN(Cc2nc(Cc3ccccc3F)no2)C1` (stereo not drawn), the INHIBITION is 20.4%.
In the case of `O=C(CCC(=O)N1CCC(c2noc3cc(F)ccc23)CC1)NC1CC1`, the INHIBITION stood at 10.5%.
As for `CCCS(=O)(=O)N1C[C@H](N(C)Cc2ccco2)[C@@H]2OCCC[C@@H]21`, the INHIBITION worked out at 40.4%.
Take `CC(=O)N1Cc2ccccc2OC2(CCN(C(=O)C3CC3)CC2)C1`: the INHIBITION was 37.8%.
As to `Cc1cc(CN2CC[C@H]3C[C@H](C(=O)N(C)C)O[C@@H]3C2)no1`, the INHIBITION is reported as 23.9%.
Regarding `Nc1c(N2CCCC2)ncnc1N1CCOCC1`, the INHIBITION was determined as 7.53%.
In the case of `Cc1ccc(C(=O)N2CCC3(CC2)CC(N2CCCC2)C3)cc1`, the INHIBITION is recorded as 39.9%.
On to `Cc1cnn(CCNCc2cc(C#N)ccc2F)c1`, for which the INHIBITION is listed as 34.15%.
As to `CO[C@@H]1CN(c2ccccc2)S(=O)(=O)[C@@]12CCN(Cc1cncs1)C2`, the INHIBITION was 41.9%.
For `O=C(c1sccc1C1CC1)N1CCN(c2cnccn2)CC1`, the INHIBITION amounted to 44%.
With `Cc1cnccc1-c1cc(NCCO)nc2[nH]ccc12`, the INHIBITION came to 58%.
Consider `COc1cccc(CNC(C)C)c1OCc1ccc(C)cc1`, for which the INHIBITION worked out at 5.46%.
In the case of `Cc1cc(C(=O)N2CCCC(n3ccnc3)C2)c(C)n1C1CC1` (stereo not drawn), the INHIBITION is listed as 27.4%.
Consider `COc1nc2c(cc1C(=O)N1CCCOC(CN3CCCC3)C1)CCC2` (stereo not drawn), for which the INHIBITION turned out to be 54.5%.
For the molecule `CCn1cnnc1CNC(=O)N1CCN(C(C)C)CC1`, the INHIBITION is recorded as 21.5%.
As to `CC(C)c1nc2c(n1C)CCN(Cc1cccc(OCC(N)=O)c1)C2`, the INHIBITION is given as 7.08%.
As for `CC(=O)N1CCN(CC(N)=O)CC(COc2ccccc2)C1` (stereo not drawn), the INHIBITION came out at -17.7%.
Turning to `CN1CCC2(COCc3cnc(-c4ccccc4)nc32)C1` (stereo not drawn), the INHIBITION is -6.97%.
Take `Cc1cc(CN(C)Cc2ncc(C(C)(C)C)o2)no1`: the INHIBITION is recorded as -30.5%.
Take `Cc1cc(Cl)ccc1-n1ncc(C(=O)N(C)CCc2ccccn2)c1N`: the INHIBITION was found to be 29.3%.
The same measure for `CCc1ccc(C(=O)N2CCC(N(C)C(=O)OC(C)(C)C)C2)o1` (stereo not drawn): 71.2%.
Regarding `N#CCCN(Cc1ccco1)C(=O)CN1CCCC1c1cccs1` (stereo not drawn), the INHIBITION is reported as 29.4%.
The same measure for `CN1CCCc2cc(CNC(=O)c3ccc(-n4cnnc4)cc3)ccc21`: 37.4%.
Take `O=C(CC[C@@H]1CCCN2CCCC[C@H]12)NCCc1cc(O)ncn1`: the INHIBITION was determined as 26.8%.
Regarding `Cc1ccc(SCCN(C)C(=O)c2cn(CCN)nn2)cc1`, the INHIBITION is reported as -122%.
The same measure for `COC(=O)CCn1ccc(=O)c2ccccc21`: 20.9%; for `O=C(CCc1ccccc1)NCC1CCN(Cc2ccsc2)CC1`: -11.8%; for `O=C(CN1CCCC1Cn1cncn1)NCC1(c2ccccc2)CC1` (stereo not drawn): 89.1%.
Next, `Cc1ccc(O)c(C(=O)N2CCOCC2c2c(C)nn(C)c2C)c1` (stereo not drawn): -57.4%.
Take `O=C(CC1CC1)NCc1cn2c(n1)CN(Cc1cccnc1)CC2`: the INHIBITION came to 33.4%.
For `CCNC(=O)[C@@H]1C[C@H](NC(=O)c2cncnc2C)CN1Cc1ccsc1`, the INHIBITION was 22.6%.
Take `CN1CCCC(c2cccc(-c3ccccc3F)n2)C1` (stereo not drawn): the INHIBITION amounted to 31.15%.
Next, `CC(C)CN1C(=O)C2(CCN(Cc3nccs3)C2)c2ccccc21` (stereo not drawn): 81.8%; `CCCN(Cc1ccccn1)Cc1ccccc1OC`: 45.2%; `Cc1nnc(CSCc2ccc(OCC(F)(F)F)nc2)o1`: 56%.
For `N#Cc1cc2c(nc1SCc1cc(O)nc(O)n1)CCCCC2`, the INHIBITION is listed as 66.4%.
With `CCCc1noc(CCC(=O)N2CCCCC2Cn2cc(C)cn2)n1` (stereo not drawn), the INHIBITION turned out to be 28.3%.
For `CCn1cc(NC(=O)C2CCN(CC(=O)NC3CCCC3)CC2)cn1`, the INHIBITION came to -10.6%.
Regarding `Cc1nc(C)n(CC2CCCN(CCC(=O)NC3CCCC3)C2)n1` (stereo not drawn), the INHIBITION stood at -8.11%.
On to `COCCN1CCC(NC(=O)Nc2cccc(F)c2)C1` (stereo not drawn), for which the INHIBITION was 28.9%.
With `O=C(C1CC1)N1CC[C@@H]2[C@H](CC1)N(Cc1cccnc1)CCS2(=O)=O`, the INHIBITION worked out at -49.8%.
For `c1ccc(CN2CC[C@]3(C[C@@H](Oc4ccccn4)CO3)C2)nc1`, the INHIBITION is 31.3%.
On to `Cc1nccn1-c1nccnc1C1CCCN(C2CCCC2)C1` (stereo not drawn), for which the INHIBITION came to 59.45%.
Consider `CC(C)c1ccc(CCC(=O)N(C)C2CCN(C)C2=O)cc1` (stereo not drawn), for which the INHIBITION is 53.8%.
With `CC(=O)N1CCC2(CC1)CC(Oc1ccccc1)CO2` (stereo not drawn), the INHIBITION came out at 33.5%.
The same measure for `CC(C)n1nnc(CC(=O)NCC2(c3cccc(F)c3)CCCC2)n1`: 26.7%.
In the case of `c1csc(CN2CCC3(CC2)CCN(CC2CCOCC2)C3)n1`, the INHIBITION is listed as -8.85%.
With `COc1ccccc1CC(=O)N1CCC(NCc2ccncc2)CC1`, the INHIBITION was determined as 22.275%.
Take `Cc1noc(C2(C)CCCN(C(=O)c3cccnc3)C2)n1` (stereo not drawn): the INHIBITION turned out to be 25.6%.
The same measure for `COCC1CCCN(C(=O)c2ccccc2NCc2cccnc2)C1` (stereo not drawn): 18.9%; for `Cn1cc(C(NCCc2ccccn2)c2cccc(F)c2)cn1` (stereo not drawn): -1.75%; for `Clc1ccccc1C1(c2ccnc(-c3ccncc3)n2)CCNCC1`: 55.1%.
With `Cc1nc(C)n(CC2CN(CCOc3ccccc3F)CCO2)n1` (stereo not drawn), the INHIBITION is recorded as 53.8%.
For `CCO[C@@H]1C[C@H]2CN(Cc3ccc(C)o3)CCN2C1`, the INHIBITION came to -37.9%.
`CCOc1cc(C)nc(N2CCN(C(=O)c3cscn3)CC2)n1`: the INHIBITION worked out at 15.3%.
With `Cc1nc(CNC(=O)NC2CCN(c3ncccc3Cl)C2)no1` (stereo not drawn), the INHIBITION is 25.4%.
With `NCc1cnn(-c2ccccc2C(=O)NCc2ccccn2)c1`, the INHIBITION stood at 53.2%.
The same measure for `CC(C)C(=O)N(C)Cc1nc(N2CCCC2)ncc1-c1ccncc1`: 11.235%.
With `Cc1cc(C)n(-c2cncc(NCCNC(=O)C3CCCC3)n2)n1`, the INHIBITION was 45.2%.
Consider `Cc1nccc(-c2cccc(NCC(=O)N3CCCC(C)C3)c2)n1` (stereo not drawn), for which the INHIBITION is 53.9%.
